Source: the supplement of paper PMC10849652
Of roughly 7,900 targets only a part is listed; those with a hit were picked by preference. About 0.6% of all pairs of compound and target were hits.

The targets below were run with CC1=C(C=C(C=C1)NC(=O)C2=CC(=CC=C2)C(C)(C)C#N)NC3=CC4=C(C=C3)N=CN(C4=O)C (assay: log2 fold change, soluble protein after heating vs DMSO (PISA); higher = thermal stabilisation; K562 cells, 10 uM, 30 min; active = over 0.2 and 3.5 SD of the protein, either way, in both replicates (recomputed)).
In short: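 Values are thermal stability changes relative to control samples and are taken from duplicates. They are stated as log2 fold changes. Before quantification by TMTpro 16plex LC-MS/MS with equalised channel sums, K562 cells at 2×10^6 cells/mL were treated with 10 μM compound for 30 min, heated in aliquots for 3 min across 48°C-58°C, pooled, extracted in PBS with 0.5% NP-40 at 4°C, and centrifuged at 21,000xg for 90 min to give the soluble supernatant.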

Chain of UniProt P24534 (P24534 whole entry, looked up): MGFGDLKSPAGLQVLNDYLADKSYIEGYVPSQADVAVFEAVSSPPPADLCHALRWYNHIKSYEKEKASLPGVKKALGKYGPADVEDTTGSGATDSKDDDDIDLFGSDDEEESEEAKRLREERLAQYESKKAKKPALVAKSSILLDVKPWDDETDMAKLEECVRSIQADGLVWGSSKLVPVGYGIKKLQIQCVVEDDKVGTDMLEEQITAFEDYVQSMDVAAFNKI
Chain of UniProt Q6IAN0 (Q6IAN0 whole entry, looked up): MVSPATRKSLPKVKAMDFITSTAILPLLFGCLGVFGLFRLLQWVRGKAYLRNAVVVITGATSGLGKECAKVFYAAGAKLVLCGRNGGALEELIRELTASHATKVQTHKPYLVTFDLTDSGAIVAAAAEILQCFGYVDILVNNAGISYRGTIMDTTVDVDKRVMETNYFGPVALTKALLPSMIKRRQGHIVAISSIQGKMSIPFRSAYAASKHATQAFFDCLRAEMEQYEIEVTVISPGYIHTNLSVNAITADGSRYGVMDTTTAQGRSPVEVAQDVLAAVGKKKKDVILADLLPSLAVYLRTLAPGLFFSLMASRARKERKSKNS
Chain of UniProt Q9UJU6 (Q9UJU6 whole entry, looked up): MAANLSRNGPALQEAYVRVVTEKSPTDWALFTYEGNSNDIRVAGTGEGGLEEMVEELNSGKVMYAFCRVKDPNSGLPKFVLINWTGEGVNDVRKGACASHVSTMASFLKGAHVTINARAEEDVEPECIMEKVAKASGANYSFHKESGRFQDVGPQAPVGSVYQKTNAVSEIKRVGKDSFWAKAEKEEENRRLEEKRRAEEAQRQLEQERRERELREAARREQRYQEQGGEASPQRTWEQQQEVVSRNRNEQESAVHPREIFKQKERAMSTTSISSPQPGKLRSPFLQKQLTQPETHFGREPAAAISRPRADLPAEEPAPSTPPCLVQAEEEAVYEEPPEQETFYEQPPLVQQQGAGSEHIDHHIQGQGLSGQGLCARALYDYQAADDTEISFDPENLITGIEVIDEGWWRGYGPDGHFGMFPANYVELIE
Chain of UniProt P49366 (P49366 whole entry, looked up): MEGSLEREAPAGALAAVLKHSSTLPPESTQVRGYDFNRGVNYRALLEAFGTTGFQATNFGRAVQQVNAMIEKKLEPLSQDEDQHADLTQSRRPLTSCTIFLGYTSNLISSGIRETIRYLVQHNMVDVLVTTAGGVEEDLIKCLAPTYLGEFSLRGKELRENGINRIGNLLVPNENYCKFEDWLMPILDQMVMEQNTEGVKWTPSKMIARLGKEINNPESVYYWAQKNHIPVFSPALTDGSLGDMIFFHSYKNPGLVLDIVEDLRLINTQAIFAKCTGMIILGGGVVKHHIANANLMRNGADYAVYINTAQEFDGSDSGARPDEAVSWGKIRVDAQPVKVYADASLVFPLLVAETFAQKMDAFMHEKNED
Chain of UniProt O60888 (O60888 whole entry, looked up): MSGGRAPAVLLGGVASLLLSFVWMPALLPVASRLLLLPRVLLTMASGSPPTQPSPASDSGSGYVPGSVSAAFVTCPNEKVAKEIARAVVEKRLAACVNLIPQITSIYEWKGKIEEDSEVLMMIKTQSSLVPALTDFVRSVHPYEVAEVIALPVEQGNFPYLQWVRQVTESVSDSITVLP
Chain of UniProt Q9H467 (Q9H467 whole entry, looked up): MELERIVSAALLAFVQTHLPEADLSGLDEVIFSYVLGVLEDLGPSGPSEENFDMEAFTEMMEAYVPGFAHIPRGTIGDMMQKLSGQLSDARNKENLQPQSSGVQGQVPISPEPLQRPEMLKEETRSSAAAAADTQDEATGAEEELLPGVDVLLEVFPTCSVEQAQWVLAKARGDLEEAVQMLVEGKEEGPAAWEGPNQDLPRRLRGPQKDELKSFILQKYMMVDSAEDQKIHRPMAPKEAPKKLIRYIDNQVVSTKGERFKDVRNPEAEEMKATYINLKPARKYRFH
Chain of UniProt Q9H2U1 (Q9H2U1 whole entry, looked up): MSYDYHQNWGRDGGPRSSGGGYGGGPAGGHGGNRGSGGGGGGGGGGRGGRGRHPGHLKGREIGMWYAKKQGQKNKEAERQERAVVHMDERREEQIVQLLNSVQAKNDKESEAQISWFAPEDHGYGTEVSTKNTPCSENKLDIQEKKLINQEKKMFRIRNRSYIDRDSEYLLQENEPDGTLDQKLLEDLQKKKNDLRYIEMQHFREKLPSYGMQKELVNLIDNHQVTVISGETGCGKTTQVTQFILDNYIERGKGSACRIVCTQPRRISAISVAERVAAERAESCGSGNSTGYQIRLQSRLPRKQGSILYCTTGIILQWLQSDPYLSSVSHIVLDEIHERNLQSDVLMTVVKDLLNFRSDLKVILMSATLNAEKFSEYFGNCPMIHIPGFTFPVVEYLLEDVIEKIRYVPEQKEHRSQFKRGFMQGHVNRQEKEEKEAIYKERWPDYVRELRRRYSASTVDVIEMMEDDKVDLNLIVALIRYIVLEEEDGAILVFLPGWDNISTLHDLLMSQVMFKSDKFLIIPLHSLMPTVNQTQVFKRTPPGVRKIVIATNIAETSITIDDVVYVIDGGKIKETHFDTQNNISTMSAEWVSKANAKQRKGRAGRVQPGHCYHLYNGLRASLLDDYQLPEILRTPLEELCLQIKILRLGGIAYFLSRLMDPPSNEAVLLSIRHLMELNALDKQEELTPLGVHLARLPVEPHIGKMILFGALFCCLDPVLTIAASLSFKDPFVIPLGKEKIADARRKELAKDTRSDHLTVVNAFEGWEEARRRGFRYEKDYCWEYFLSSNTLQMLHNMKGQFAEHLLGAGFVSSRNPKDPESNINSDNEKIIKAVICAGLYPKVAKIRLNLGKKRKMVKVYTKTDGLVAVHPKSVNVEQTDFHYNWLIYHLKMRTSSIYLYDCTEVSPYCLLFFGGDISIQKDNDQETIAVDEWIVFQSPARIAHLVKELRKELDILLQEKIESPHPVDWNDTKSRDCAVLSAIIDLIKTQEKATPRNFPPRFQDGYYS
Chain of UniProt Q15392 (Q15392 whole entry, looked up): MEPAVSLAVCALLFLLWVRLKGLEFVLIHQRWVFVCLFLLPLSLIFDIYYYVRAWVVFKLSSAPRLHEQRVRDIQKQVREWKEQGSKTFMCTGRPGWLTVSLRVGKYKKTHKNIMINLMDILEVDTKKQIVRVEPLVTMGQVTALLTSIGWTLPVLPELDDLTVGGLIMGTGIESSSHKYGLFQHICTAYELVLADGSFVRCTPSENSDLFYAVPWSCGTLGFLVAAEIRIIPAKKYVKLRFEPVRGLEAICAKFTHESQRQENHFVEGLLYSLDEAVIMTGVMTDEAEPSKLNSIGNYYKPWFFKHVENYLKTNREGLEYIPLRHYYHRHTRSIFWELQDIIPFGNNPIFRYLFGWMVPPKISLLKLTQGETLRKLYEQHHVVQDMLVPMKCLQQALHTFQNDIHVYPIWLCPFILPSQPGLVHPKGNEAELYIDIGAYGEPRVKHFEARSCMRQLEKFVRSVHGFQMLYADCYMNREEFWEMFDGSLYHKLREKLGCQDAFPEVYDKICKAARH
Chain of UniProt Q9NRY5 (Q9NRY5 whole entry, looked up): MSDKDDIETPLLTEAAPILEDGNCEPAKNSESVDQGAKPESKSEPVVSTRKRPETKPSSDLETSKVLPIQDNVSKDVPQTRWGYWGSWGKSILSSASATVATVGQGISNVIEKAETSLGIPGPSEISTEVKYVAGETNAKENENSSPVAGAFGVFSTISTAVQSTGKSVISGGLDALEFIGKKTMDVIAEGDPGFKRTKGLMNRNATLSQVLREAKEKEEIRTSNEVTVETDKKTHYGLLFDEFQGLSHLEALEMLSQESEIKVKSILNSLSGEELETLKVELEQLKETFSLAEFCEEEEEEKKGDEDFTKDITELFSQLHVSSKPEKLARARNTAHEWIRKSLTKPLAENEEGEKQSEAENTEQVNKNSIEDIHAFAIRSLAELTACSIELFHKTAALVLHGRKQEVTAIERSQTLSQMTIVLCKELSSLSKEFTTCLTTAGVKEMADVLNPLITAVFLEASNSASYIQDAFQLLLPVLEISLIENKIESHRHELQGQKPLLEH
Chain of UniProt Q8N5C7 (Q8N5C7 whole entry, looked up): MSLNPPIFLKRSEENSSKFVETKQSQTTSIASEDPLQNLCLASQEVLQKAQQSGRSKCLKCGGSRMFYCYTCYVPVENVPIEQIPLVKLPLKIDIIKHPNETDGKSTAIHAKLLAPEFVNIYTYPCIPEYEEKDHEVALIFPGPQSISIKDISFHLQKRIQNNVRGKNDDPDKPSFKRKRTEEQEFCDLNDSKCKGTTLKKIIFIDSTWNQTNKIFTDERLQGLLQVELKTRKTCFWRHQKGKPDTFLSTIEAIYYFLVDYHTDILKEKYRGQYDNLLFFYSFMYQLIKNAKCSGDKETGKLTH
Chain of UniProt Q96DA6 (Q96DA6 whole entry, looked up): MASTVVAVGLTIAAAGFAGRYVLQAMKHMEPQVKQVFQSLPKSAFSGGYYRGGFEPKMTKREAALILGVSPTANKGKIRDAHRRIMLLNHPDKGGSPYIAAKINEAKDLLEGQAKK
Chain of UniProt P41091 (P41091 whole entry, looked up): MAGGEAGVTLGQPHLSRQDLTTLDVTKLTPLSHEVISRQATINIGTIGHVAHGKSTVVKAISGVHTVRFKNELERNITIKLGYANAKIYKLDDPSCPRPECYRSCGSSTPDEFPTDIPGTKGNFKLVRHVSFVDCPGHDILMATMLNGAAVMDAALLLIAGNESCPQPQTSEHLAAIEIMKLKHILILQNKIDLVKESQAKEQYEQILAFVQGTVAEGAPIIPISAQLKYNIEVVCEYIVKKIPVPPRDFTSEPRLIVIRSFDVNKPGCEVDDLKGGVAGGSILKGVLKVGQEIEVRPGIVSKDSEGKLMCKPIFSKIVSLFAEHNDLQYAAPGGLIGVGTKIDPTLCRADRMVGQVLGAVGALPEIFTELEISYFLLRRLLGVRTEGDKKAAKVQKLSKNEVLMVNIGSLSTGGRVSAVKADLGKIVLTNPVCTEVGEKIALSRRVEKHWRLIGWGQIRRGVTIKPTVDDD
Chain of UniProt Q9H773 (Q9H773 whole entry, looked up): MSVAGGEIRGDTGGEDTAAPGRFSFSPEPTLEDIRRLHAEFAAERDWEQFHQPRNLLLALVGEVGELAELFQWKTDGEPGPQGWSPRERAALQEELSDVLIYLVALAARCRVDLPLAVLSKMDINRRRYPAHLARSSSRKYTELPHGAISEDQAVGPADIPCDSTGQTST

Target | log2 fold change
ECPAS (UniProt Q5VYK3) | 0.008 (inactive)
FAAP100 (UniProt Q0VG06) | -0.004 (inactive)
DCTN1 isoform 4 (UniProt Q14203) | 0.022 (inactive)
DMAC1 (UniProt Q96GE9) | -0.173 (inactive)
DBNL isoform 3 (UniProt Q9UJU6) | -0.051 (inactive)
DNAJC24 (UniProt Q6P3W2) | -0.024 (inactive)
EIF4E2 (UniProt O60573) | -0.089 (inactive)
DHPS (UniProt P49366) | -0.074 (inactive)
DBR1 (UniProt Q9UK59) | -0.005 (inactive)
ELOC (UniProt Q15369) | 0.016 (inactive)
EXOC8 (UniProt Q8IYI6) | 0.035 (inactive)
EEF1D isoform 2 (UniProt P29692) | 0.039 (inactive)
DHRS7B (UniProt Q6IAN0) | -0.008 (inactive)
ERCC2 (UniProt P18074) | -0.024 (inactive)
EIF2S3 (UniProt P41091) | 0.02 (inactive)
CYP51A1 (UniProt Q16850) | 0.063 (inactive)
FAM114A2 (UniProt Q9NRY5) | 0.007 (inactive)
CUTA isoform 2 (UniProt O60888) | -0.121 (inactive)
EEF1B2 (UniProt P24534) | 0.024 (inactive)
DCTPP1 (UniProt Q9H773) | 0.003 (inactive)

Target | log2 fold change
EED, A0A5F9ZI63 | 0.005 (inactive)
DTWD1 (UniProt Q8N5C7) | 0.05 (inactive)
EEF1A1 (UniProt P68104) | -0.069 (inactive)
FAM177A1 isoform 2 (UniProt Q8N128) | -0.071 (inactive)
E2F4 (UniProt Q16254) | 0.031 (inactive)
FAM50A (UniProt Q14320) | 0.041 (inactive)
DIAPH1 (UniProt O60610) | 0.018 (inactive)
DUS3L (UniProt Q96G46) | 0.064 (inactive)
DLD (UniProt P09622) | -0.045 (inactive)
CUEDC2 (UniProt Q9H467) | -0.03 (inactive)
DHCR24 (UniProt Q15392) | 0.248 (inactive)
CTNNB1 (UniProt P35222) | -0.118 (inactive)
DHX36 (UniProt Q9H2U1) | 0.015 (inactive)
DYNC1I2 isoform 5 (UniProt Q13409) | -0.008 (inactive)
DTNBP1 (UniProt Q96EV8) | -0.078 (inactive)
DIP2A (UniProt Q14689) | 0.032 (inactive)
DNAAF2 (UniProt Q9NVR5) | -0.037 (inactive)
DAB2 (UniProt P98082) | 0.016 (inactive)
DNAJC19 (UniProt Q96DA6) | -0.02 (inactive)
